Parameters in all cases: scale not given: direction of the effect not stated beside the values
The target of test [1] is Protein translocase subunit SecA (Escherichia coli (strain K12)) (UniProt P10408). The test is described as follows: Assay to Identify E. coli SecA ATPase Inhibitors. Type of test: functional. The following applies: 30 µM.
Test [2] deals with T1, Ubiquitin-activating enzyme e1, putative (Leishmania donovani (strain BPK282A1)) (UniProt E9BSI1).
T1 sequence (whole entry): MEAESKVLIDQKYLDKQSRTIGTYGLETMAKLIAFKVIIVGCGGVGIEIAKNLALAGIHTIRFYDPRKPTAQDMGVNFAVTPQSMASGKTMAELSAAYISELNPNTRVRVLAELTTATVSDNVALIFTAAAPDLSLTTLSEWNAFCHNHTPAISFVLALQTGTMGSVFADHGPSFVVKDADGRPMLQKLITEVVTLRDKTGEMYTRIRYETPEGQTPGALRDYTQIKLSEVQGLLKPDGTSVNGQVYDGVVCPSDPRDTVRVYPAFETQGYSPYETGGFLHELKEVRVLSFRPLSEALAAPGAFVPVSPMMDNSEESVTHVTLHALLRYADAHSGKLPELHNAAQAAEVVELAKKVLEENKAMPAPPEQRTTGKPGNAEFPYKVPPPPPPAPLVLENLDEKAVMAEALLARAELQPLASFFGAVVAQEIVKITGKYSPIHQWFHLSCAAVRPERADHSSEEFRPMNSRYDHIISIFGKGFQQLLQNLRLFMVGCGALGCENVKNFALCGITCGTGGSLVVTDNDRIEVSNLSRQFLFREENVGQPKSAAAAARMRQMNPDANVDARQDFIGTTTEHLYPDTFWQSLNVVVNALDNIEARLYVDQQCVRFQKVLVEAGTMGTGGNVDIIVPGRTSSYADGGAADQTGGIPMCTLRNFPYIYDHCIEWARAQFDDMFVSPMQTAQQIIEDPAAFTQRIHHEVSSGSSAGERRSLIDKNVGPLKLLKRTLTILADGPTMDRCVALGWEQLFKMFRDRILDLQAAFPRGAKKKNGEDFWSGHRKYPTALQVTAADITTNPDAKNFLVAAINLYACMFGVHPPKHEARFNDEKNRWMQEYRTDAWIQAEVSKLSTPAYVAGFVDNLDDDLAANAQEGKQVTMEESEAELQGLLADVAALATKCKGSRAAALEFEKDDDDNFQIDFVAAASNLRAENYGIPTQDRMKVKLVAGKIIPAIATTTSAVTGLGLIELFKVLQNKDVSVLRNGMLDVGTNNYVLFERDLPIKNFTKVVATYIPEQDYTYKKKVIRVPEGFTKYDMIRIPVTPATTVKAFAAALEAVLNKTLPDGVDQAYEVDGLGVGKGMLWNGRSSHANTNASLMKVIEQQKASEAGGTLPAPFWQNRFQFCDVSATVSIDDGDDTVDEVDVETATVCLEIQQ
Briefly: Leishmania donovani Ubiquitin Activating Enzyme (LdE1). Type of test: functional. The following applies: 30 µM.

Test [3] has as its target AMP-activated protein kinase, AMPK (Homo sapiens) (UniProt P54646+O43741+P54619+Q9UGJ0+Q9Y478+Q13131+Q9UGI9). The test is described as follows: AMP-dependent Kinase enzyme assay. An in vitro enzyme assay that detects ADP turnover that is directly proportional to AMPK activity. This uses naive AMPK that is activated during the assay with MK-8722. It is filed as functional. The conditions noted are these: 30 µM.

In test [4] the target is Sialic acid-binding Ig-like lectin 9 (Homo sapiens) (UniProt Q9Y336). The test is described as follows: Hs-Siglec9 ALPHAscreen SOP 20170721. The following applies: 10 µM.
A further test has as its system Trypanosoma cruzi. The test is described as follows: Trypanosoma cruzi phosphomannomutase and mannose-1-phosphate guanylyltransferase assay. It is filed as functional. The conditions noted are these: 10 µM.
The target of test [5] is T2, Arginase-2, mitochondrial (Homo sapiens) (UniProt P78540).
T2 sequence (whole entry): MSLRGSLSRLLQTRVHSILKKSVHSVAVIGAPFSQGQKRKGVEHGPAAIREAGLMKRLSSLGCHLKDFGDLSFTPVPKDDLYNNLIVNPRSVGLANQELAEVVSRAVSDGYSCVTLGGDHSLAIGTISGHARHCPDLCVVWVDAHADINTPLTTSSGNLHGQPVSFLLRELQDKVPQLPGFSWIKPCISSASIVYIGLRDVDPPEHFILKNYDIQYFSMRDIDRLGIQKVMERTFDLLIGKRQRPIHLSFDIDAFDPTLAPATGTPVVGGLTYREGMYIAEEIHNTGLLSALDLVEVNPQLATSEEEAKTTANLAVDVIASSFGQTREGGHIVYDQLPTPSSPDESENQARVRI
Briefly: in vitro enzyme assay to detect the production of urea directly proportional to the activity of Arginase II. Note: in the data most compounds retested in dose-response had high values. Type of test: functional. The conditions noted are these: 33.3 µM.

In test [6] the target is T3, Proteasome subunit beta (Trypanosoma cruzi) (UniProt O96673).
T3 sequence (whole entry): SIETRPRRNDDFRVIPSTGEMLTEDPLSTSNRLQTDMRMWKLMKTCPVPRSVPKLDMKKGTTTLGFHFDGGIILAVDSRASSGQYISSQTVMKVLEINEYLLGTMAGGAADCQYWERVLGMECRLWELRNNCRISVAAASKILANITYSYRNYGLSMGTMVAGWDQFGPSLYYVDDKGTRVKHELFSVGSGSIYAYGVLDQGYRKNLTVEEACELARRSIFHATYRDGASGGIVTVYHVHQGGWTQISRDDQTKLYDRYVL
The test is described as follows: Trypanosoma cruzi proteasome chymotrypsin-like activity (TcProtChymo) assay. Note: in the data most compounds retested in dose-response had high values. It is filed as functional. The following applies: 9.37 µM.

For the next test, the species on record is Homo sapiens. The test is described as follows: To identify inhibition of the IFN signalling (Jak-Stat) pathway via expression of an eGFP reporter gene under the control of an IFN-stimulated response element (ISRE) containing MxA promoter. Type of test: functional. The conditions noted are these: 30 µM.
The target of test [7] is T4, Tyrosyl-tRNA synthetase, putative (Trypanosoma cruzi (strain CL Brener)) (UniProt Q4DSP6).
T4 sequence (whole entry): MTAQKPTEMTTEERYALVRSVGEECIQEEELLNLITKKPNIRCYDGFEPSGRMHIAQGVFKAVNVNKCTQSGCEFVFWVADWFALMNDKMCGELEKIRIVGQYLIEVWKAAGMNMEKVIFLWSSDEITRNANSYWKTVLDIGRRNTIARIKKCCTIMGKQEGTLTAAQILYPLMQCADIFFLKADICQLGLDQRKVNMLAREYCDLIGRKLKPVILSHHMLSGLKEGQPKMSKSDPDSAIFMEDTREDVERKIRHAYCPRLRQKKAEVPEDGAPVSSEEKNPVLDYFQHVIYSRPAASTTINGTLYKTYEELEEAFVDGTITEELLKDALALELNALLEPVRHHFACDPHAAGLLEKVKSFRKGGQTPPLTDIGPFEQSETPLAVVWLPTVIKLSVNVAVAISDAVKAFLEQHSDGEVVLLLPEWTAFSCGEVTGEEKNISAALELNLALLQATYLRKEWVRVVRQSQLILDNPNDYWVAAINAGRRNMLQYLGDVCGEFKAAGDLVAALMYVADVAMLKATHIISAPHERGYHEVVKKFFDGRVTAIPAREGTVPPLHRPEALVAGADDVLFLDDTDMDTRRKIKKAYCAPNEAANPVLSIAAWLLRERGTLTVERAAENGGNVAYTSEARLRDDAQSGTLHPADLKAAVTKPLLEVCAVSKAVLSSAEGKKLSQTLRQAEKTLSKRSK
The test is described as follows: Trypanosoma cruzi tyrosyl tRNA synthetase (TcYRS) _High Tyrosine SOP. Note: in the data most compounds retested in dose-response had high values. It is filed as functional. The conditions noted are these: 30 µM.

Test [8] addresses T4, Tyrosyl-tRNA synthetase, putative (Trypanosoma cruzi (strain CL Brener)). Briefly: Trypanosoma cruzi tyrosyl tRNA synthetase (TcYRS) SOP. The conditions noted are these: 30 µM. It is filed as functional.
Test [9] concerns the target Chromo domain-containing protein 1 (Saccharomyces cerevisiae (strain ATCC 204508 / S288c) (Baker's yeast)) (UniProt P32657). Briefly: ScCHD-1 Enzyme Inhibition Assay. Note: in the data most compounds retested in dose-response had high values. It is filed as functional. The following applies: 30 µM.

For some of these results: Measured potencies and affinities stand elsewhere.

Chain of Chromo domain-containing protein 1 (Saccharomyces cerevisiae (strain ATCC 204508 / S288c) (Baker's yeast)) (P32657 whole entry, the tested form may be a part): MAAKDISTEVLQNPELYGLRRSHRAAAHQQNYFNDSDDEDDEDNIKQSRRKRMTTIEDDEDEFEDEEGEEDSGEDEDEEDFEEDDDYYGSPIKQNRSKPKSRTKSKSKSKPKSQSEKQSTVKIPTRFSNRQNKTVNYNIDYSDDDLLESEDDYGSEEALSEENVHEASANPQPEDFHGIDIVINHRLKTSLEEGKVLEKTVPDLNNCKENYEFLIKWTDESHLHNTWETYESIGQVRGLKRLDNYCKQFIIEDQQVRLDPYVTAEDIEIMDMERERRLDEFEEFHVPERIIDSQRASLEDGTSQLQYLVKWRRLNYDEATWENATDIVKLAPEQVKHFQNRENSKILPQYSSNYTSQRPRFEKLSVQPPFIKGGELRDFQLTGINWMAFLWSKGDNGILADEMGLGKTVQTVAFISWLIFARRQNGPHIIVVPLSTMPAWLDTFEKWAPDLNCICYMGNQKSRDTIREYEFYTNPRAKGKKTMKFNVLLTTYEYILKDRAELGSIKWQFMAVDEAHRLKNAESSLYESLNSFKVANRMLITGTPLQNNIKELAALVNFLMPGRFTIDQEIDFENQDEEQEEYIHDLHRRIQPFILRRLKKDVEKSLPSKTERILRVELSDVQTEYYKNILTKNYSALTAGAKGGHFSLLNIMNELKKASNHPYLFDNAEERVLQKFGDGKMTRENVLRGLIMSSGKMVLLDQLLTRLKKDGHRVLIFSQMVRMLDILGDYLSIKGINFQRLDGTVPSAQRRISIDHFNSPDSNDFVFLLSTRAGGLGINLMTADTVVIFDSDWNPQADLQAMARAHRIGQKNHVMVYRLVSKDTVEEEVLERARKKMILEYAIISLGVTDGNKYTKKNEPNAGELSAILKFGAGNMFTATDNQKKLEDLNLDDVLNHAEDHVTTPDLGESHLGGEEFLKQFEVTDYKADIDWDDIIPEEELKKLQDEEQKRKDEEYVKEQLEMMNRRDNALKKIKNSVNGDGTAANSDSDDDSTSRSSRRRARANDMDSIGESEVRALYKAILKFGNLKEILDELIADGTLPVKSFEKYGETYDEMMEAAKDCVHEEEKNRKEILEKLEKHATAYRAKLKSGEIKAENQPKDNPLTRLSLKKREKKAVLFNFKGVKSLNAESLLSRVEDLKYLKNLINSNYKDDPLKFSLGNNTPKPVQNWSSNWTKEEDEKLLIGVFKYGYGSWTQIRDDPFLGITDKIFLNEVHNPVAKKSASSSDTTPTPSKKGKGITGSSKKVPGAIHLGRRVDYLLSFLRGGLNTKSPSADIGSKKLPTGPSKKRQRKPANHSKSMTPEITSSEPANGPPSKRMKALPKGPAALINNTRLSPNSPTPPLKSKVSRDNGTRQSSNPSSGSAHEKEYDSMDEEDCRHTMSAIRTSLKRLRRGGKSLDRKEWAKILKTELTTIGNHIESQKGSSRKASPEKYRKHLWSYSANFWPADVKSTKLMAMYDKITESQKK
Chain of Sialic acid-binding Ig-like lectin 9 (Homo sapiens) (Q9Y336 whole entry): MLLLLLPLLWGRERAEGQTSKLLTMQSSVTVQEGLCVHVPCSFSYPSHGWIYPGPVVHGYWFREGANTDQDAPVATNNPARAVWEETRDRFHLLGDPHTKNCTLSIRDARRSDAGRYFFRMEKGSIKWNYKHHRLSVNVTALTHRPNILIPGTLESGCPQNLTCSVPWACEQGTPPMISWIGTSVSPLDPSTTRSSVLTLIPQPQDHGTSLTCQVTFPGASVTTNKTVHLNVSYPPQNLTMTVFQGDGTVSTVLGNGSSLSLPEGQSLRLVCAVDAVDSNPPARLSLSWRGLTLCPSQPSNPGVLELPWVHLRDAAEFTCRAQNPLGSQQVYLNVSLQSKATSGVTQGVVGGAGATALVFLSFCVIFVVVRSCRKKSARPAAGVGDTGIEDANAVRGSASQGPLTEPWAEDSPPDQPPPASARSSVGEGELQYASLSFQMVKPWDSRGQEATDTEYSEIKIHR
Chain of Protein translocase subunit SecA (Escherichia coli (strain K12)) (P10408 whole entry): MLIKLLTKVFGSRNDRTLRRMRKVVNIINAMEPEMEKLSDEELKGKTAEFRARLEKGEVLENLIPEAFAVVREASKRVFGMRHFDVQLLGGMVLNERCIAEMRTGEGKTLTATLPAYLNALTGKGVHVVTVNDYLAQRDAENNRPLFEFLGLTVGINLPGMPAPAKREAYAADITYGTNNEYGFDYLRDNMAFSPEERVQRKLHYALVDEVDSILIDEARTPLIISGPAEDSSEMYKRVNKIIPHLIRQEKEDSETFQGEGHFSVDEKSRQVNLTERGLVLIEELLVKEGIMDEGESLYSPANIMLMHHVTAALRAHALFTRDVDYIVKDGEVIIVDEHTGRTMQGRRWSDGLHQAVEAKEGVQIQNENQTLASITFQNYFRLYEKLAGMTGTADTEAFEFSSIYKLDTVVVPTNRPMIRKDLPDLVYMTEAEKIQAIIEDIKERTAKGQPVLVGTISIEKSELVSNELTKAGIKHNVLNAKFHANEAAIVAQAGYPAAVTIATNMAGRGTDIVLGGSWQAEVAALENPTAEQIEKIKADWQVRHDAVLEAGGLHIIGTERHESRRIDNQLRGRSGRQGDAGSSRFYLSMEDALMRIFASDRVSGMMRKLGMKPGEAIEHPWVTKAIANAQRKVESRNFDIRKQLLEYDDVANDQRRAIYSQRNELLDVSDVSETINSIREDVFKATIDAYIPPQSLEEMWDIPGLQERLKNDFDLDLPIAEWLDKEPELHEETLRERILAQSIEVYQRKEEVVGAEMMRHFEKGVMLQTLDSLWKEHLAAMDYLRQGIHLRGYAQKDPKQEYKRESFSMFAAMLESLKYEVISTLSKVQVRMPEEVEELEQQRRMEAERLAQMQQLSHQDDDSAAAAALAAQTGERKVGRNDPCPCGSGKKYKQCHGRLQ

Regarding `Cc1nccnc1N1CCC2(CCCN(C3CCOCC3)C2=O)C1` (stereo not drawn), the Percent Effect was -7.49% in test [1]; -2.74% in [2]; 0.961% in test [3]; -4.09% in test [4]; -5.56% in the test with Trypanosoma cruzi; 0% in test [5]. For the same compound, the Percent Effect in test [6] was -1.63%; in the test filed under Homo sapiens, 27.4%; in [7], 0%; in test [8], -3.7%; in test [9] it was 0.0613%.
As to `CN(C)S(=O)(=O)N1CC[C@@H]2CN(Cc3cnn(C)c3)C[C@@H]2C1`, the Percent Effect is -6.2% in test [1]; -2.6% in [2]; 26.8% in [3]; -2.67% in test [4]; -4.63% in the test with Trypanosoma cruzi; 0.645% in test [5]. Further, the Percent Effect in test [6] was 0.696%; in the test listed under Homo sapiens, 33.3%; in test [7], -1.06%; in test [8], -1.28%; in test [9] it was -3.27%.
On to `CCc1ccc(CCC(=O)N2CCOCC2c2ncon2)cc1` (stereo not drawn), for which the Percent Effect was 2.75% in test [1]; -8.11% in test [2]; 4.51% in [3]; 1.5% in test [4]; -2.69% in the test with Trypanosoma cruzi; 3.14% in test [5]. For the same compound, the Percent Effect in test [6] is 3.05%; in the test filed under Homo sapiens, 13.7%; in test [7], -0.99%; in test [8], 1.22%; in test [9], 8.82%.
Regarding `Cc1ccc(C(=O)N2CCCC2c2nnc3n2CCCCC3)o1` (stereo not drawn), the Percent Effect in [1] was 0.332%; in test [2], -1.39%; in test [3], 7.46%; in [4], -3.27%; with Trypanosoma cruzi, -2.23%; in test [5], -11.9%. For the same compound, the Percent Effect in [6] is 6.84%; in the test listed under Homo sapiens it was -2.88%; in test [7], 2.1%; in [8], -5.13%; in [9], -1.81%.
For `Cn1cc(CN2CCn3cc(CNC(=O)C4CCC4)nc3C2)cn1`, the Percent Effect in test [1] is -3.67%; in test [2], 5.33%; in [3], 4.55%; in [4], 2.73%; in the test on Trypanosoma cruzi, -0.386%; in test [5], -31%. Moreover, the Percent Effect in test [6] was 7.69%; in the test filed under Homo sapiens it was 0.15%; in test [7], 7.29%; in test [8] it was 12.5%; in test [9], -8.18%.
For `COCC(=O)N1Cc2cn(C)nc2C(COc2cccnc2)C1` (stereo not drawn), the Percent Effect in test [1] is 1.2%; in test [2], 15.6%; in [3], 0.672%; in test [4], -9.95%; with Trypanosoma cruzi, -0.493%; in test [5], 7.1%. Besides, the Percent Effect in test [6] is 10.4%; in the test filed under Homo sapiens, 35.1%; in test [7], 1.06%; in test [8] it was 6.41%; in test [9], -9.03%.
Regarding `Cc1cc(N2CCN(CCO)CC2)nc(-c2ccncc2)n1`, the Percent Effect in [1] was -0.472%; in [2], 5.26%; in test [3], 0.962%; in test [4], -2.69%; with Trypanosoma cruzi it was -0.876%; in test [5] it was -8.28%. Also, the Percent Effect in test [6] is 21.6%; in the test listed under Homo sapiens, -0.921%; in [7], 7.45%; in [8], 7.79%; in test [9], -4.96%.
Take `CS(=O)(=O)NCC1CCCCN1C(=O)Nc1cccnc1N1CCCC1` (stereo not drawn): the Percent Effect in test [1] is -15.1%; in [2], 13.2%; in test [3], -38%; in [4] it was 3.6%; in the test with Trypanosoma cruzi it was 7.89%; in test [5] it was 0%. The Percent Effect in test [6] is 8.92%; in the test filed under Homo sapiens, 2.36%; in test [7], 5.32%; in test [8], 13%; in test [9], -19.9%.
